PubChem BioAssay

The compounds below were run on Human papillomavirus type 1a E7 protein (residues 1-88) (assay: HPV1a E7 small-molecule binders, primary screen, biochemical, small-molecule microarray, residues 1-88, 635 nm (AID 1129)). Conditions: small-molecule microarray binding, fluorescence 635 nm; higher = more signal.
For `COCCOC(=O)N1C(=O)[C@@]2(c3cc(C#CCC(C(=O)OC)C(=O)OC)ccc31)[C@H](c1ccccc1OCCO)N1[C@H](c3ccccc3)[C@H](c3ccccc3)OC(=O)[C@H]1[C@@H]2C(=O)N1CCN(c2ncccn2)CC1`, the composite z-score was 1.12. With `C=CCC(OC(C)=O)[C@@H]1[C@@H](N(Cc2ccc(-c3ccccc3)cc2)C(=O)c2cccc3ccccc23)c2cc(OCCCO)ccc2N1C(=O)c1ccc(-c2ccccc2)cc1` (stereo not given in full) the composite z-score was 0.521. Work on `O=C(NCCO)C1=C[C@H](Oc2ccccc2I)[C@@H](O)[C@H](N(Cc2ccco2)C(=O)Cc2ccccc2)C1` yielded a composite z-score of 0.234. With `C#C[C@H](O[Si](C#Cc1ccc(Oc2ccccc2)cc1)(C(C)C)C(C)C)c1ccccc1` the composite z-score was 0.679. Work on `CC1CC/C=C\[C@H]2OC34C=CCN(Cc5ccccc5)C(=O)[C@H]3N(CCCO)C(=O)[C@@H]4C2C(=O)O1` (stereo not given in full) yielded a composite z-score of -0.67. Work on `CCOC(=O)C[C@H]1[C@H](OC(=O)c2ccc(C(=O)c3ccccc3)cc2)[C@@H](NC(=O)c2ccccc2)c2cc(OCCCO)ccc2N1C(=O)Cc1ccc(OC)cc1` yielded a composite z-score of -0.158. Work on `CC(C)CNC(=O)[C@@]1(Cc2ccccc2I)c2ccccc2C(=O)N(C2CCCCC2)[C@H]1c1ccc(CO)cc1` yielded a composite z-score of 1. With `Cc1ccc(S[C@]2(C(=O)NCCCN(C)C)CC(=O)N(Cc3ccccc3C(F)(F)F)[C@@H]2c2ccc(CO)cc2)cc1` the composite z-score was -0.935. `C=CC[C@]1(C(=O)NCCCOC)N=C(c2ccc(OCCCO)cc2)O[C@H]1c1ccccc1CN=[N+]=[N-]` was tested, and the composite z-score was 1.23. Work on `Cc1ccc(S[C@]2(C(=O)NCCCN(C)C)CC(=O)N(Cc3cc(C(F)(F)F)cc(C(F)(F)F)c3)[C@@H]2c2ccc(CO)cc2)cc1` yielded a composite z-score of -0.817. In the case of `CCCC[C@H]1OB(O)C[C@H]2C1=C(COC)Cn1c(=O)n(-c3ccccc3)c(=O)n12`, the composite z-score is reported as 0.169. `COc1ccc(/C=C/C=O)cc1` showed a composite z-score of -0.238. `NC(=O)NCC#Cc1ccc2c(c1)[C@]1(C(=O)N2)[C@H](c2ccccc2OCCO)N2[C@H](c3ccccc3)[C@H](c3ccccc3)OC(=O)[C@H]2[C@@H]1C(=O)Nc1nc2ccccc2s1` showed a composite z-score of 0.844. `C=CCC(OC(C)=O)[C@@H]1[C@@H](N(Cc2ccc(-c3ccccc3)cc2)C(=O)c2ccc(-c3ccccc3)cc2)c2cc(OCCCO)ccc2N1C(=O)Cc1ccc2ccccc2c1` (stereo not given in full) gave a composite z-score of -0.0959. `Cc1ccc(N2C(=O)c3ccccc3[C@@H](C(=O)NC3CC3)[C@@H]2c2ccc(CO)cc2)nc1` showed a composite z-score of -0.372. `COCCCNC(=O)[C@@]1(C)c2ccccc2C(=O)N(C(C)C)[C@H]1c1ccc(CO)cc1` gave a composite z-score of 1.14. With `COC(=O)[C@@]1(Cc2ccc(OC)cc2)[C@@H]2C(=CC(=O)[C@H]2CC(=O)C(=O)N2CCCC2)CN1C(=O)c1ccccc1` the composite z-score was 0.882. `C=C(COC)/C(=C/C[C@@H](OC(=O)c1ccncc1)c1ccc(CO)o1)c1cc(C(=O)OC)ccc1OC` gave a composite z-score of 1.24. `NC(=O)NCC#Cc1ccc2c(c1)[C@]1(C(=O)N2)[C@H](C(=O)Nc2nc3ccccc3s2)[C@H]2C(=O)O[C@H](c3ccccc3)[C@H](c3ccccc3)N2[C@@H]1c1ccccc1OCCO` gave a composite z-score of 0.759. `COc1ccc(C(=O)Nc2ccc(CN3C(=O)[C@]4(O[C@H](CCO)[C@@H]([Si](C)(C)c5ccc(OC)cc5)[C@@H]4C)c4ccccc43)cc2)cc1` showed a composite z-score of 1.06. For `COc1cc2c(cc1OC)CN(C(=O)[C@@H]1[C@H]3C(=O)O[C@H](c4ccccc4)[C@H](c4ccccc4)N3[C@H](c3ccc(O)cc3)[C@@]13C(=O)Nc1ccccc13)CC2`, the composite z-score was 1.21. Compound `[N-]=[N+]=Nc1ccccc1[C@@H]1OC(c2ccc(OCCCO)cc2)=N[C@]1(CCS(=O)(=O)c1ccccc1)C(N)=O` has a composite z-score of 1.23. Work on `COC(=O)[C@@]1(Cc2ccc(F)cc2)[C@H]2c3cc(C(=O)N4CCCC4)n(CCCNc4ncc(C(F)(F)F)cc4Cl)c3C[C@H]2CN1C(=O)c1ccccc1` yielded a composite z-score of 1.08. With `[N-]=[N+]=Nc1ccccc1[C@@H]1OC(c2ccc(OCCCO)cc2)=N[C@]1(Cc1ccccc1)C(=O)N1CCOCC1` the composite z-score was 1.19. For `C=CCC(OC(C)=O)[C@@H]1[C@@H](N(Cc2ccc(-c3ccccc3)cc2)C(=O)Cc2ccc(OC)cc2)c2cc(OCCCO)ccc2N1C(=O)Cc1ccc2ccccc2c1` (stereo not given in full), the composite z-score was -0.442. With `CC1(C)C2C=C(C(O)C3C=CC4C(=O)NC(=O)C4N3Nc3ccc(Cl)cc3Cl)C[C@@H]1C2` (stereo not given in full) the composite z-score was 0.87. `CO[C@H]1O[C@H](CO)[C@@H](OC(=O)Nc2cccc(F)c2)[C@H](OC(=O)Nc2ccccc2)[C@@H]1OC(=O)Nc1ccccc1` was tested, and the composite z-score was 1.22. `COc1ccc(C(O)C2C=CC3C(=O)N(Cc4ccccc4)C(=O)C3N2n2cnnc2)cc1OCc1ccccc1` (stereo not given) showed a composite z-score of 0.48. `COC(=O)[C@@]1(Cc2ccc(OC)cc2)[C@H]2c3cc(C(=O)N4CCCC4)n(Cc4ccc(C)c(F)c4F)c3C[C@H]2CN1C(=O)c1ccccc1` showed a composite z-score of 1.27. In the case of `CC(=O)NCCCC[C@@H]1NC(=O)[C@H]2C[C@@H](C(=O)NCCCCCCNC(=O)CS)[C@@H](c3ccc(O)cc3)N2C1=O`, the composite z-score is reported as 0.432. For `COCCOC(=O)N1C(=O)[C@@]2(c3cc(C#CC4(O)CCCCCC4)ccc31)[C@H](c1ccc(OCCO)cc1)N1[C@H](c3ccccc3)[C@H](c3ccccc3)OC(=O)[C@H]1[C@@H]2C(=O)N1CCN(c2ncccn2)CC1`, the composite z-score was 1.21. In the case of `CCCCCN1CC=CC23O[C@@H]4/C=C\CCC(C)OC(=O)C4[C@H]2C(=O)N(C(C)CO)[C@@H]3C1=O` (stereo not given in full), the composite z-score is reported as -0.575. `COc1ccc(C#Cc2ccc3c(c2)[C@]2(C(=O)N3)[C@H](C(=O)NC[C@H](O)c3ccccc3)[C@H]3C(=O)O[C@H](c4ccccc4)[C@H](c4ccccc4)N3[C@@H]2c2ccc(O)cc2)cc1` gave a composite z-score of 1.23. With `COc1ccc(C#Cc2ccc3c(c2)[C@]2(C(=O)N3)[C@H](c3ccccc3OCCO)N3[C@H](c4ccccc4)[C@H](c4ccccc4)OC(=O)[C@H]3[C@@H]2C(=O)Nc2nc3ccccc3s2)cc1` the composite z-score was 1.16. `CN1C(=O)C2C=CC(C(O)c3ccco3)N(Nc3ccccc3)C2C1=O` (stereo not given) gave a composite z-score of 0.103.
